Compounds with a hit are over-represented: about 2.6% of the library has one in this group of screens.
Cruzain noTriton = qHTS Assay for Promiscuous and Specific Inhibitors of Cruzain (without detergent); AID 1476, 2009; purified cruzain, Z-FR-AMC fluorescence, no detergent; 2.3% of 200,000 active; Cruzipain (Trypanosoma cruzi), P25779; Potency, µM, without a hit: max response, negative = inhibition, usual class: inhibitors;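 note: plate controls were enzyme without inhibitor for no effect and buffer without enzyme for full effect; nearly all actives have a fitted effect of over 40% in size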
Target sequence (P25779 123-467 limits assumed): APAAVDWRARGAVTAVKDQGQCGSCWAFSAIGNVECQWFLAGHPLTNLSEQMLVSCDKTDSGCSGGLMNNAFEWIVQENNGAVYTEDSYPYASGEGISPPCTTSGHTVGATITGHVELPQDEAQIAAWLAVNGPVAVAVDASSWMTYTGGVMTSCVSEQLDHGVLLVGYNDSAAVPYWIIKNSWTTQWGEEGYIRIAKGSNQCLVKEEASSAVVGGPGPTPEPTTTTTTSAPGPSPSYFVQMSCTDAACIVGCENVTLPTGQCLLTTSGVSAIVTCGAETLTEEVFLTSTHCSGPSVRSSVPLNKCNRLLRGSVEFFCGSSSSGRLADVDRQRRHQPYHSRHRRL
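Detergent-free condition (0.00005% Triton X-100) in acetate buffer pH 5.5 with DTT. 1.5 nM enzyme and compound were pre-mixed 15 min, then 2 uM Z-FR-AMC substrate added; reaction progress from fluorescence change between first and third reads (60 s).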
Cruzain inh Det = qHTS Assay for Promiscuous and Specific Inhibitors of Cruzain (with detergent) | Cruzipain (Trypanosoma cruzi), P25779 | purified cruzain, Z-FR-AMC fluorescence, 0.01% Triton | Potency, µM, for the others: max response, negative = inhibition, most hits filed as inhibitors | 0.43% of 200,000 active;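 note: plate controls were neutral wells for no effect and buffer without enzyme for full effect; nearly all actives have a fitted effect of over 40% in size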
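Z-FR-AMC hydrolysis (2 uM substrate) by cruzain (1.5 nM) monitored kinetically at ex 360/em 450 nm after 15 min room-temperature compound exposure; 0.01% Triton X-100, pH 5.5, 5 mM DTT.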
The depositor's hits bear a star; u = inconclusive; ! = a repeat was not active. Calls come from the whole dose curve; as a rule, active = well fitted curve in the direction sought with a large enough effect; inconclusive = small, poorly fitted or top-dose-only effect, or another doubt; inactive = no such curve, though single readings can be large; an effect the other way counts as inactive or inconclusive. Potency is the fitted concentration of half-maximal effect.

SMILES	Cruzain noTriton	Cruzain inh Det
Oc1ccc2c(c1-c1c(O)c(Br)cc3c1CCCC3)CCCC2	3%	0%
CC1=C(C(=O)Nc2ccccc2)C(c2ccccc2C)n2ncc(C(=O)Nc3ccccc3)c2N1 (stereo not drawn)	-9%	-8%
COc1ccc(OCCCCn2c(-c3ccc(Cl)cc3)nc3ccccc3c2=O)cc1	5%	-1%
COc1ccc(NC(=O)/C(C#N)=C/c2ccc(OCc3cc(=O)n4nc(C)sc4n3)cc2)cc1	-15%	-2%
C=Cc1ccc(C=C)cc1	14%	8%
C=CCn1c(=O)c2ccccc2n2c(SCC(=O)c3ccccc3)nnc12	16µM*	-1%
COc1ccc(C(=O)N2c3ccccc3C=CC2C#N)cc1 (stereo not drawn)	-1%	-14%
Cc1ccc(C(=O)Nc2nc(-c3ccc([N+](=O)[O-])cc3)cs2)o1	-7%	-5%
Oc1nc(Nc2ccc(Cl)cc2Cl)sc1/C=C1\C=Nc2ccccc21	25µM*	-6%
COc1ccc(Cl)cc1NC(=O)Cn1nnc2sc3c(c2c1=O)CCC(C(C)(C)C)C3 (stereo not drawn)	6%	0%
Cc1ccc(-c2nc3n(n2)C(=O)CC(c2ccc(Cl)cc2)S3)cc1 (stereo not drawn)	-9%	-4%
CC(C)CC(C(=O)OCC(=O)Nc1ncc(Cl)cc1Cl)N1C(=O)c2ccccc2C1=O (stereo not drawn)	u	-21%
COc1ccc(C(=O)/C=C/c2cn(CC(O)CN(CC(C)C)CC(C)C)c3ccccc23)cc1OC (stereo not drawn)	18%	-5%
CCOC(=O)N1CCN(C(=O)CN(c2cc(Cl)ccc2OC)S(=O)(=O)c2ccccc2)CC1	u	3%
CCCN(CC1CC1)C(=O)CSc1nnc(-c2cc(-c3cccs3)nc3ccccc23)o1	16µM*	-4%
CCNC(=O)CN1C(=O)NC2(CCCCCC2)C1=O	5%	5%
COc1ccc(NC(=O)C(Cc2ccccc2)NS(=O)(=O)c2ccc(Br)s2)cc1OC (stereo not drawn)	-3%	-5%
Cc1ccc(C)c(N2CCN(C(=O)c3cc4ccc5cccnc5c4[nH]3)CC2)c1	-26%	-7%
CCC1=C2CC[C@H]3C(=O)N(C)C(=O)[C@H]3[C@H]2[C@@]2(Cc3ccccc3)C(=NCC3CC3)OC(=O)N2C1=O	0%	-3%
CCOC(=O)c1c(-c2ccc(OCC)cc2)csc1NC(=O)CCN1C(=O)c2ccccc2C1=O	u	-4%
CCCCOc1ccc(N2C(=O)CC(N(O)c3ccccc3)C2=O)cc1 (stereo not drawn)	20µM*	2%
Cc1ccc2nc(N3C(=O)C(O)=C(C(=O)c4cc5ccccc5o4)C3c3cccs3)sc2c1 (stereo not drawn)	9%	16µM*
CSc1nc(C)cc(Nc2ccc(O)c(CN3CCOCC3)c2)n1	4%	2%
O=[N+]([O-])c1ccc(Nc2nc(N/N=C/c3cccc(F)c3)nc(N3CCCC3)n2)cc1	16µM*	-3%
CS(=O)(=O)N1CCCc2cc(C(=O)Nc3cccc(C(F)(F)F)c3)ccc21	u	-8%
SMILES	Cruzain noTriton	Cruzain inh Det
Cc1cc(-c2csc(NC(=O)c3ccccc3C(F)(F)F)n2)c(C)n1Cc1ccccc1	16µM*	0%
COC/C=C/C1=CC2=CC(=O)C(C)(OC(=O)c3ccc(Cl)nc3)C(=O)C2=CO1 (stereo not drawn)	0%	-5%
COc1ccc(N2C(=O)CS(=O)(=O)C23C(=O)N(Cc2ccccc2F)c2ccccc23)cc1Cl (stereo not drawn)	2µM*	-2%
Oc1cc2c(cc1O)[C@@H]1c3ccc(O)c(O)c3OC[C@]1(O)C2	-4%	-2%
O=S(=O)(Nc1cccc(F)c1)c1ccc2[nH]c3c(c2c1)CCCCC3	-15%	-16%
Cc1cc(C(=O)CSc2nnc(-c3ccc(F)cc3)o2)c(C)n1CC1CCCO1 (stereo not drawn)	15%	4%
O=c1oc2ccc(Cl)cc2cc1-c1nnc(Nc2cccc(C(F)(F)F)c2)s1	5µM*	-1%
O=C(CNC(=O)c1ccccc1)OC(C(=O)c1ccccc1)c1ccccc1 (stereo not drawn)	4µM*	6.3µM*
Cc1ccccc1Nc1nnc(SCC(=O)NC(=O)Nc2ccc3c(c2)OCCO3)s1	u	-4%
COc1cccc(CCNC(=O)c2cnc3sc(N4CCCCCC4)nn3c2=O)c1	14%	-1%
CCOc1ccccc1-c1nc(-c2ccc(NC(=O)Cc3ccccc3OC)cc2)no1	25µM*	4%
COC(=O)c1ccc(-c2nc3cc(N)ccc3o2)cc1	6%	-4%
Nc1nc(SCc2ccccc2Cl)nc2nc3c(cc12)CCCC3	4%	-15%
COC(=O)c1cc(OC)c(OC)cc1N	-24%	-2%
CCc1ccccc1Nc1nn2c(=O)c3ccc(C(=O)NCCC4=CCCCC4)cc3nc2s1	25µM*	-4%
O=C(Nc1ccc(O)c(-c2nc3ccccc3o2)c1)C1(c2ccccc2)CCCC1	25µM*	0%
CSc1cccc(NC(=O)C2CCCN(S(=O)(=O)c3ccc4c(c3)CCCN4C(C)=O)C2)c1 (stereo not drawn)	u	-4%
CCOc1ccc(-c2cc(C(=O)Nc3ccc4c(c3)OCCO4)c3ccccc3n2)cc1	u	-5%
Cc1ccc(C(C)C)c(OCC(=O)Nc2ccc(S(=O)(=O)Nc3onc(C)c3C)cc2)c1	8%	-25%
Nc1cc(-c2nc3ncccc3o2)ccc1Cl	-13%	-6%
Cc1ccc(-c2csc(Cc3nc(-c4cc5ccccc5oc4=O)cs3)n2)cc1	6.3µM*	2%
CC[C@](N)(C(=O)O)C(C)C	24%	4%
O=C1OCCN1C(=O)[C@H]1[C@H](c2ccccc2)C(c2ccc(F)cc2)=NN1c1ccc(Br)cc1	20µM*	-6%
CCOc1ccc(/C(C)=N/N2C(=O)C(CC(=O)Nc3ccc(OC)cc3[N+](=O)[O-])SC2=Nc2cccc(C)c2C)cc1 (stereo not drawn)	10µM*	-1%
C/C(=N\Nc1nc(-c2cc(C)ccc2C)cs1)c1cc2c(ccc3ccccc32)oc1=O	7.9µM*	-8%
SMILES	Cruzain noTriton	Cruzain inh Det
CCOc1ccc(NC(=S)N(CCc2c(C)[nH]c3ccc(C)cc23)Cc2ccco2)cc1	3.2µM*	3%
Cc1ccc(C(=O)N/N=C/c2ccc(-c3ccccc3[N+](=O)[O-])o2)cn1	1%	-10%
COc1ccc(OC)c(CNC(=O)c2cc(=O)[nH]c3ccc(S(=O)(=O)N4CCCCC4C)cc23)c1 (stereo not drawn)	u	0%
CN1C(=O)C(/C(N)=N/NC(=O)c2ccccc2)C2CC1(C)Oc1ccccc12 (stereo not drawn)	-2%	-2%
O=C(Nc1nc2c(s1)CCCC2)c1cc(-c2ccccc2)nc2ccccc12	20µM*	-6%
Cn1cccc1C(=O)N1CCC2(CCCN(Cc3ccncc3)C2)CC1	1%	0%
CCCCOc1ccc(C(=O)Nc2cc(-c3ccc(C)cc3)no2)cc1	-7%	-2%
Fc1ccccc1COc1ccc(/C=N/NC(=S)NCc2ccccc2)cc1	6.3µM*	-1%
Cc1cc(C)cc(N2C(=O)CS(=O)(=O)C23C(=O)N(Cc2ccccc2)c2ccccc23)c1 (stereo not drawn)	6.3µM*	-5%
Cc1ccc(F)cc1NCC(=O)Nc1ccc(Br)cc1	-6%	-7%
CCOc1ccccc1CNC(=O)CN(c1ccc(C)cc1)S(=O)(=O)N(C)C	5%	3%
CCCCC[C@H](O)/C=C/C=C\C=C\[C@@H](O)C/C=C\CCCC(=O)O	-7%	-3%
Cc1ccc(CNc2nc3ccccc3n3nnnc23)cc1	32µM*	2%
